Consider 5 compounds from PubChem BioAssay.

A short description of assay [1]: Wnt pathway potentiators raising nuclear beta-catenin – imaging, WNT3A-conditioned medium, mouse C2C12, NPC library, primary screen (AID 1117326; in the data active = nuclear beta-catenin stimulation mostly above about 4.2%, no sharp cut-off; inactive = mostly below about 10%). The settings on record: stronger effect = higher value.
The nature of assay [2]: stimulators of insulin release from INS-1E, primary screen, cell-based, 5 mM glucose, NPC library (AID 1117329). The conditions noted are these: rat INS-1E insulin secretion, at 10 µM, stronger effect = higher value.
Assay [3] can be described thus: growth inhibition of GSK3B-pretreated HCT116 cells – cell-based, CellTiter-Glo, 0.2 to 20 µM (AID 1117336;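 active = compounds lowering colon cancer cell viability after pretreatment blocking the GSK3B kinase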). The settings on record: HCT116 viability after GSK3B inhibitor, at 20 µM, stronger effect = higher value.
Assay [4] is described as follows: inhibition of endothelial tube formation, primary screen, imaging, VEGF stimulated, CD31 staining, tube area, NPC library (AID 1117340;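 active = compound that reduces growth-factor-driven endothelial tube area in a mixed cell culture, no cutoff stated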). The settings on record: VEGF-stimulated ADSC/ECFC co-culture, at 10 µM, stronger effect = higher value.
The nature of assay [5]: GLP1 release stimulators, primary, NCI-H716, NPC library (AID 1117341;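 active = compound raises GLP1 secretion from the human gut endocrine cells, with no numeric limit stated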). The conditions noted are these: NCI-H716 cells, at 10 µM, stronger effect = higher value.
Assay [6] is described as follows: HCT116 colon cancer cell growth inhibition, primary screen, CellTiter-Glo luminescence, NPC library (AID 1117342;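 active = compounds that lower survival of HCT116 colon cancer cells in the luminescence readout, no numeric limit stated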). The conditions noted are these: at 20 µM (top of the series). On the technique in general: In ATP-based viability assays light output follows the ATP content of the culture.
Assay [7] can be described thus: reduced SW480 viability measured with CellTiter-Glo, NPC library, primary (AID 1117343;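 active = compounds that lower viability of the colon cancer cells in the luminescence readout, with no numeric limit stated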). The conditions noted are these: CellTiter-Glo luminescence; at 20 µM (top of the series) unless noted.
Assay [8] in a line: NPC library primary testing for decreased DLD-1 cell viability via CellTiter-Glo (AID 1117346;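 active = compounds that lower survival of DLD-1 colon cancer cells in the luminescence readout, no cutoff given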). The settings on record: DLD-1 viability, CellTiter-Glo luminescence; at 20 µM (top of the series).
Assay [9] is described as follows: EMT-state selective cytotoxicity in co-culture – imaging, PC-3E GFP, TEM4-18 mCherry, primary screen (AID 1345086;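 active = compounds killing one labelled cell type while sparing the other, by normalised counts and ratio limits, not self-fluorescent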;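 for all read-outs here: cells exposed to compound for 72 h before imaging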;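 for red/green cell ratio (normalised): normalised mesenchymal count divided by normalised epithelial count so high means epithelial killing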). The settings on record: PC-3E GFP / TEM4-18 mCherry co-culture, imaging cell counts, at 1 µM; for red/green cell ratio (normalised): actives lie on both sides, counts scaled to control wells, 1 = unselective.
A short description of assay [10]: viability loss with induced miR-34 in A549 – imaging, A549 dox-inducible miR-34, nuclei and caspase counts, primary screen (AID 1347080;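 active = compounds whose cell count with miR-34 switched on is under 0.7 times the count with it off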). The conditions noted are these: A549 miR-34 inducible, Hoechst nuclei count, 48 h.
For assay [11], the target named is NAD(+) hydrolase SARM1 (Homo sapiens) (UniProt Q6SZW1). Briefly: blocking NAD cleavage by SARM1 SAM-TIR – cell lysate, NAD-Glo luminescence (AID 1508614;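 active = compound whose remaining NAD level is above about 45 nM, limit read from the data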;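 note: higher remaining NAD means stronger inhibition of SARM1 NADase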). The conditions noted are these: SAM-TIR HEK293T lysate NADase, at 1 µM, stronger effect = higher value.
Sequence of NAD(+) hydrolase SARM1 (Homo sapiens) (Q6SZW1 whole entry, looked up): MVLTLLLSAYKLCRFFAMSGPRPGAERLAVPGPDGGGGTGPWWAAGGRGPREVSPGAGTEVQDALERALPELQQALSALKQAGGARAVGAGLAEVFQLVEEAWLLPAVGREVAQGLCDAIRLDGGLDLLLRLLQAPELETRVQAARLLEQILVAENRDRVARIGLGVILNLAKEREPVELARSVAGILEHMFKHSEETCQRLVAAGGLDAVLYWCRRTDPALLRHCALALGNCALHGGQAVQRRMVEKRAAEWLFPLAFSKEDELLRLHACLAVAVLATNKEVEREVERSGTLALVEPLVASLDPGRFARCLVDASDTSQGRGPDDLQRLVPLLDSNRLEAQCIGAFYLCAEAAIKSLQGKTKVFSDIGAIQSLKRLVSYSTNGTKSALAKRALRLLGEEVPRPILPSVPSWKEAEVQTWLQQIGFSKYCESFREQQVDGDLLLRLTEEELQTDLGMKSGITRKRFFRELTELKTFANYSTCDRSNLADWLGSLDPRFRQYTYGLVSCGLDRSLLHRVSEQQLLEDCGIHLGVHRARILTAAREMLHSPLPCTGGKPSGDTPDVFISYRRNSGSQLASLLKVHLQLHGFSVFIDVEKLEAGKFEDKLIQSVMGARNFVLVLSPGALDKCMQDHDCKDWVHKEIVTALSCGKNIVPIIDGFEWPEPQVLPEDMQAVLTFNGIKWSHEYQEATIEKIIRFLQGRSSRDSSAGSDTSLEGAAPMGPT
Assay [12] in a line: compounds altering viability of human ES cells (AID 493140; call rule not given here;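 note: cells exposed to compounds for four days before counting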). The conditions noted are these: human embryonic stem cell survival screen; stronger effect = higher value.
A short description of assay [13]: P. berghei load reduction in hepatocytes – cell-based, HepG2, luciferase luminescence, HepG2 viability, primary screen (AID 624349; in the data active = parasite load remaining mostly below about 12%, no sharp cut-off; inactive = mostly above about 10%;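 note: 100% = mean of DMSO negative control wells on the same plate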). The settings on record: P. berghei liver stage in HepG2, luciferase luminescence, concentration not given here; parasite load remaining: stronger effect = lower value; viability: measured here: HepG2 viability without parasites.
Assay [14] is described as follows: MELAS cybrid and Rieske KO viability enhancers – cell-based, MELAS cybrids, Rieske KO mouse fibroblasts, CellTiter-Glo, primary screen (AID 1508586;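 active = mean z-score across replicates of 1.96 or higher in either the MELAS or the Rieske mutant cell line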;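 note: z relative to plate mean and SD of compound and empty wells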). The conditions noted are these: low glucose.
Setting [15] is: measured here: epithelial PC-3E GFP cell survival.
The mark [16] stands for this setting: measured here: mesenchymal TEM4-18 mCherry cell survival.
The mark [17] stands for this setting: stronger effect = lower value, cell number ratio, induced over uninduced.
[18] abbreviates: measured here: relative caspase fold change +Dox/-Dox.
The mark [19] stands for this setting: measured here: total cells with miR-34 induction, stronger effect = lower value.
Where [20] appears, read: measured here: total cells without miR-34 induction.

“And” between values parts separate entries of the source, which are not always exact repeats. Equal values may be shown once. The source made the active and inactive calls.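 Rule for the calls, unless noted: active = compound raises insulin release from rat beta cells at 5 mM glucose, no numeric limit stated; inactive = the rest.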

As for `O=S(=O)(O)c1cc(I)c(O)c2ncccc12`, the nuclear beta-catenin stimulation in assay [1] (at 10 µM) is -0.8% (inactive); in assay [1] (stimulation, at 2 µM) it was -0.5%. In addition, in [2], the insulin secretion stimulation is -0.3% (inactive). The viability decrease in assay [3] is 62.2% (active). Besides, the tube area decrease in assay [4] was -5.5% (inactive). Moreover, the GLP1 secretion stimulation in [5] was -2.6% (inactive). Besides, the inhibition of viability in assay [6] is 41% (inactive). In addition, the viability decrease (inhibition) was 77.9% (active) in assay [7] and 53.4% (active) in assay [8]. Also, the red/green cell ratio (normalised) in assay [9] was 1 (inactive). Besides, the normalised cell number in assay [9] (setting [15]) amounted to 1.1; in assay [9] (setting [16]) it was 1.11. Besides, the fold change was 1.07 (inactive) in assay [10] (setting [17]) and 0.778 in assay [10] (setting [18]). The figures for the cell count in assay [10] (setting [19]) and in assay [10] (setting [20]) were 5970 and 5570, respectively. Further, in assay [11], the remaining NAD was 10 nM (inactive).
Consider `[O-][n+]1cccc(CO)c1`, for which the nuclear beta-catenin stimulation in [1] (at 10 µM) is -0.4% (inactive); in assay [1] (stimulation, at 2 µM) it was 0.6%. Further, in assay [2], the insulin secretion stimulation is 2.1% (inactive). For the same compound, the viability decrease in assay [3] was -35% (inactive). Besides, the tube area decrease in assay [4] was 18.7% (inactive). In addition, the GLP1 secretion stimulation in [5] is -4.1% (inactive). Moreover, in assay [6], the inhibition of viability was 1.43% (inactive). In addition, the viability decrease (inhibition) in assay [7] is -11.9% (inactive); in assay [8] it was -6% (inactive). Further, the red/green cell ratio (normalised) in assay [9] is 0.9 (inactive). The normalised cell number in [9] (setting [15]) was found to be 1.13; in assay [9] (setting [16]), 1.02. In addition, the figures for the fold change in [10] (setting [17]) and in [10] (setting [18]) were 0.861 (inactive) and 0.917, respectively. The cell count in assay [10] (setting [19]) was 7710; in assay [10] (setting [20]), 8950. Besides, the remaining NAD in [11] is 10 nM (inactive).
As usually defined, the viability is the share of living cells, or the viability signal relative to a control. As to `CC(=O)N[C@@H](CC(C)C)C(=O)O`, the survival in [12] was 3.17 (inactive). Besides, the parasite load remaining in assay [13] was 73.5% (inactive) and 218% (inactive). For the same compound, the viability in [13] is 98.8% and 70.6%. The nuclear beta-catenin stimulation in assay [1] (at 10 µM) is 0% (inactive); in assay [1] (stimulation, at 2 µM) it was 1.3%. Further, the insulin secretion stimulation in assay [2] was -1% (inactive). Moreover, the viability decrease in assay [3] was -27.2% (inactive). Besides, in assay [4], the tube area decrease is -4.7% (inactive). For the same compound, the GLP1 secretion stimulation in assay [5] is -1.9% (inactive). The inhibition of viability in [6] was -7.5% (inactive). The results for the viability decrease (inhibition) in assay [7] and in assay [8] were 28% (inactive) and -12.9% (inactive), respectively. Moreover, the red/green cell ratio (normalised) in assay [9] is 0.81 (inactive). Moreover, the normalised cell number in assay [9] (setting [15]) turned out to be 1.12; in assay [9] (setting [16]) it was 0.91. Also, the fold change was 0.893 (inactive) in assay [10] (setting [17]) and 1.09 in assay [10] (setting [18]). In addition, the results for the cell count in [10] (setting [19]) and in assay [10] (setting [20]) were 9170 and 10300, respectively. The z-score in [14] (MELAS cybrid survival, CellTiter-Glo 48 h, stronger effect = higher value) is 0.637 (inactive); in assay [14] (Rieske KO mouse fibroblast survival, CellTiter-Glo 72 h), -0.175.
With `CC1(O)CCC(C(C)(C)O)CC1` (centres undefined), the nuclear beta-catenin stimulation in assay [1] (at 10 µM) was -0.3% (inactive); in assay [1] (stimulation, at 2 µM), 1.1%. Further, in assay [2], the insulin secretion stimulation is 1.4% (inactive). Moreover, in assay [3], the viability decrease is -1.3% (inactive). In [4], the tube area decrease was 2.4% (inactive). In addition, the GLP1 secretion stimulation in assay [5] was -5.3% (inactive). Also, the inhibition of viability in assay [6] was 1.1% (inactive). Besides, the results for the viability decrease (inhibition) in [7] and in assay [8] were 5.7% (inactive) and -8.9% (inactive), respectively. In addition, the red/green cell ratio (normalised) in [9] was 1.09 (inactive). The normalised cell number in assay [9] (setting [15]) was 0.89; in assay [9] (setting [16]), 0.97. For the same compound, the values for the fold change in [10] (setting [17]) and in assay [10] (setting [18]) were 0.976 (inactive) and 0.869, respectively. For the same compound, the cell count in assay [10] (setting [19]) turned out to be 8640; in assay [10] (setting [20]), 8850. For the same compound, in assay [11], the remaining NAD was 10 nM (inactive).
Regarding `COc1cc(/C=C/C(N)=O)cc(OC)c1OC`, the nuclear beta-catenin stimulation was 1.1% (inactive) in assay [1] (at 10 µM) and 0.6% in assay [1] (stimulation, at 2 µM). Moreover, in assay [2], the insulin secretion stimulation is 0.8% (inactive). For the same compound, the viability decrease in assay [3] is -4.6% (inactive). For the same compound, the tube area decrease in assay [4] is 11.9% (inactive). In addition, the GLP1 secretion stimulation in assay [5] is 0.1% (inactive). In [6], the inhibition of viability is -6% (inactive). Also, the viability decrease (inhibition) in assay [7] is 6.6% (inactive); in assay [8], 4.6% (inactive). The red/green cell ratio (normalised) in [9] is 0.8 (inactive). In addition, the results for the normalised cell number in [9] (setting [15]) and in [9] (setting [16]) were 1.28 and 1.03, respectively. Further, the fold change in assay [10] (setting [17]) is 0.933 (inactive); in assay [10] (setting [18]), 0.864. In addition, the values for the cell count in assay [10] (setting [19]) and in assay [10] (setting [20]) were 8570 and 9180, respectively. In addition, in assay [11], the remaining NAD is 10 nM (inactive).
